# TDP1 block = blocks human tyrosyl-DNA phosphodiesterase 1; recombinant TDP1, AlphaScreen DNA substrate cleavage; Q9NUW8; 350,000 tested, 0.28% active; Potency, µM (highest dose often 130 µM), without a hit: at the highest dose activity change, negative = inhibition, usual class: inhibitors; AID 485290; also: nearly all actives have a fitted effect of over 40% in size
# Target sequence (Q9NUW8 whole entry, looked up): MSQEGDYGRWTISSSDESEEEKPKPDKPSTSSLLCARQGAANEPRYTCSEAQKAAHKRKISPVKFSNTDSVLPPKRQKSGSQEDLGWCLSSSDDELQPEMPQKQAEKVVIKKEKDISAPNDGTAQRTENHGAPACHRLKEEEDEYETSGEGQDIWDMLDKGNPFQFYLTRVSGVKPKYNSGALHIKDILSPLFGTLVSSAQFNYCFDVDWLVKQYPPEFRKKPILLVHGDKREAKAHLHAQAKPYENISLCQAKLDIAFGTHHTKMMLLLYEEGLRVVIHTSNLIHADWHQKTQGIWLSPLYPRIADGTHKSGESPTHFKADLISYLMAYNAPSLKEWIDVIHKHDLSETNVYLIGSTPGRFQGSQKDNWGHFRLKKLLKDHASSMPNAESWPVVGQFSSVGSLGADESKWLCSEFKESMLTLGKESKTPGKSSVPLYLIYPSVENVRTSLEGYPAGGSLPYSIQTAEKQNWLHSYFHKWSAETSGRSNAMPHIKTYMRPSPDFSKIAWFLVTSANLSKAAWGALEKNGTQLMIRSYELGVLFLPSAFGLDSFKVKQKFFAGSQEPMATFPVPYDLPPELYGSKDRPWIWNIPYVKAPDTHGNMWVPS
#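 Here, a 5' biotin and 3' phosphotyrosine-FITC DNA oligonucleotide reports Tdp1 activity: intact substrate bridges AlphaScreen beads, while cleavage leaves a 3' phosphate and drops signal. All incubations at room temperature.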
# DT40 TDP1 CPT = growth inhibition of DT40 Tdp1-/-;hTDP1 cells with camptothecin (screen for TDP1 inhibitors); chicken DT40 Tdp1-/-;hTDP1 cells + 20 nM CPT, ATP luminescence, 48 h; Potency, µM (series often up to 46.2 µM), for inactives: at the highest dose activity change, negative = growth inhibition, actives largely listed as inhibitors; 420,000 tested, 12% active; also: nearly all actives have a fitted effect of over 55% in size
#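 Chicken DT40 Tdp1-/- cells complemented with human TDP1, 400 cells/well, exposed to compounds plus 20 nM camptothecin for at least 48 h at 37 C; viability read as ATP content by CellTiter-Glo luminescence.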
# Gal4-VP16 FLuc = counter-screen for ROR gamma inhibitors: Gal4-VP16 reporter. Potency, µM (titrated, usually from 53.6 µM), inactives show at the top dose activity, negative = inhibition, actives largely listed as inhibitors. AID 2546. Drosophila S2 Gal4-VP16 UAS-luciferase, luminescence, 20 h. 310,000 tested, 3.5% active;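 also: Gal4-VP16 expression switched on by copper sulfate through the metallothionein promoter; nearly all actives have a fitted effect of over 50% in size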
# TDP1 cell noCPT = qHTS for Inhibitors of human tyrosyl-DNA phosphodiesterase 1 (TDP1): qHTS in cells in absence of CPT | DT40 Tdp1-/- hTDP1 cells, no CPT, ATP luminescence, 48 h | Potency, µM (top dose mostly 46.2 µM), for inactives: top-dose activity change, negative = growth inhibition, hits mostly inhibitors | 420,000 tested, 15% active | AID 686978, 2013; also: nearly all actives have a fitted effect of over 55% in size
#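 Chicken DT40 Tdp1-/- cells stably complemented with human TDP1 were seeded at 400 cells/well with DMSO in place of 20 nM camptothecin. After compound pinning, cells grew at least 48 hr at 37 °C; viability read by CellTiter-Glo luminescence.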
# RORgamma inh = ROR gamma (mouse) transcription inhibition; P51450; Drosophila S2 Gal4-RORgamma UAS-luciferase reporter, 20 h; Potency, µM (series often up to 53.6 µM), for the others: top-dose activity change, negative = inhibition, usual class: inhibitors; 310,000 tested, 5.4% active; also: nearly all actives have a fitted effect of over 60% in size
#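 In this cell-based reporter format, copper sulfate (700 uM final) drives Gal4–ROR gamma fusion expression from a metallothionein promoter in Drosophila Schneider cells; compounds preincubated 1 hr, reporter read after 20 hr at ambient temperature.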
# An asterisk follows results filed as active; ? = inconclusive; · = no result shown; [ ] = dose if it differs, or a comment. An excerpt weighted towards active compounds, which were near 19% of everything screened. Calls follow the shape of the dose curve; as a rule, active = well fitted curve in the direction sought with a large enough effect; inconclusive = small, poorly fitted or top-dose-only effect, or another doubt; inactive = no such curve, though single readings can be large; an effect the other way counts as inactive or inconclusive. % is scaled to controls: 0 for no effect and ±100 for the full control effect; potency is read from the fitted curve at half-maximal effect.
SMILES,TDP1 block,DT40 TDP1 CPT,Gal4-VP16 FLuc,TDP1 cell noCPT,RORgamma inh
CC(C)CNc1nc(=S)nc(N(C)C)[nH]1,4.3%,?,4.47µM*,-29.9%,1.78µM*
Cc1ccc(-n2nnnc2CNC(=O)C(C)C)cc1C,0.0%,-11.1%,·,-4.3%,·
O=C(c1c(Cl)nc2sccn12)N1CCN(c2cccc(Cl)c2)CC1,4.1%,2.31µM*,4.5%,2.31µM*,?
CC(C(=O)NC(C)(C)C)n1c(-c2ccccc2)nc2ccccc21 (stereo not given),·,6.5%,·,-5.1%,·
CCCCCc1c(CC)ncn1CCc1ccccc1OC,·,4.61µM*,·,2.91µM*,·
CC(C)Sc1nc2sc3c(c2c(=O)n1-c1ccccc1)CCCC3,4.0%[12.3 µM],?,·,18.4µM*,·
CCOC(=O)c1c(NC(=O)c2cc3ccccc3c(=O)o2)sc2c1CCC(C)C2 (stereo not given),2.1%,·,·,·,·
CC(=O)Nc1nc2ccccc2n1CCN(C)C,2.1%,-1.7%,?,-6.4%,?
CC(C)NC(=S)NN=C1CCC(c2ccccc2)CC1 (stereo not given),7.4%,?,11.2µM*,16.4µM*,5.62µM*
COc1ccc(N2CCN(C(=O)c3nc4nc(C)cc(C)n4n3)CC2)cc1,2.7%,-11.7%,-4.9%,-9.2%,8.7%
Cc1ccc(S(=O)(=O)Nc2cc(C)cn(Cc3ccccc3)c2=O)cc1,·,20.6µM*,14.1µM*,16.4µM*,?
CC(=O)N1CCc2c(sc3c2c(=O)n(CCc2ccccc2)c(=O)n3CC(=O)Nc2ccc(C)c(F)c2)C1,2.0%,23.1µM*,·,?,·
Cc1ccccc1SCC(=O)Nc1cc(S(=O)(=O)N2CCOCC2)ccc1N1CCOCC1,·,16.4µM*,3.9%,?,?
Cc1ccc(C)c(NC(=O)N2CCN(C)c3ncccc32)c1,6.4%,?,·,?,·
CCn1c(-c2cc3ccccc3cc2O)n[nH]c1=S,7.9%,-25.1%,?,-29.2%,11.2µM*
C=C(c1ccc(OC)cc1)c1ccc(OC)cc1,2.3%,?,7.6%,?,38.6%
Cc1ccc(-n2nnc3c(=O)n(CC(=O)N4CCCC4)cnc32)cc1,3.2%,-2.7%,8.8%,-7.8%,1.2%
CC(C)C[C@H]1CN([C@@H](Cc2ccccc2)CN2CCCC2CN2C(=S)NC[C@@H]2Cc2ccccc2)C(=S)N1CC1CCCCC1 (stereo not given in full),·,6.51µM*,·,7.31µM*,·
CC(C)CCn1c(SCc2c(F)cccc2Cl)nc2ccsc2c1=O,-3.4%,-24.2%,·,7.7%,·
CCCOc1ccc(-c2c(C(=O)N/N=C/c3cccs3)nnn2-c2nonc2N)cc1,6.0%,?,3.16µM*,1.5%,2.24µM*
CN1OC[C@@H]2CN(C(=S)Nc3ccc(C#N)cc3)[C@H](c3ccc(N4CCCCC4)cc3)C[C@@H]21,·,-2.9%,·,-1.5%,·
CN1CCN(c2nc3c(c(=O)[nH]c(=O)n3C)n2CCCSc2ncccn2)CC1,-2.8%,-12.9%,-7.8%,-1.2%,-5.5%
CC(C)(C)OC(=O)N(CCc1ccccc1)Cc1ccc(OCc2cccc(NC(=O)C3CC3)c2)cc1,·,5.8µM*,·,4.61µM*,·
CCNC(=S)N/N=C/c1ccc(OCC(=O)Nc2ccc(OC)cc2)c(OC)c1,5.8%,?,?,?,4.47µM*
COc1ccc(N(CC(=O)Nc2ccccc2F)S(=O)(=O)c2ccc(C)c([N+](=O)[O-])c2)cc1,-2.7%,?,18.7%,23.1µM*,-10.8%
O=C(Nc1ccc(-c2csnn2)cc1)C(Cl)(Cl)Cl,0.0%,16.4µM*,-2.8%,7.31µM*,?
Cn1c(SCC(=O)c2cc(Cl)c(Cl)s2)nnc1-c1ccco1,0.0%,4.6%,?,-29.6%,?

# Bioassay records: PubChem, National Center for Advancing Translational Sciences (NCATS)
